Experimental data as given in PubChem BioAssay.
Values without a mark were called inactive. Active and inactive are the calls of the source.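 Rule for the calls: active = mean inhibition above 46.68%, the untreated control wells mean plus 3 SD; inactive = the rest.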

target: Nuclear receptor coactivator 1 (Homo sapiens) (UniProt Q15788); test: NCOA1 GAL4-fusion reporter inhibition – cell-based, luminescence, quadruplicate, confirmation (AID 588820); conditions: HEK293 GAL4-SRC1 luciferase reporter, at 3.6 µM, stronger effect = higher value;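 note: 0% = DMSO wells and 100% = gossypol 36 µM treated wells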
Sequence (Q15788 whole entry, looked up, the tested form may be a part): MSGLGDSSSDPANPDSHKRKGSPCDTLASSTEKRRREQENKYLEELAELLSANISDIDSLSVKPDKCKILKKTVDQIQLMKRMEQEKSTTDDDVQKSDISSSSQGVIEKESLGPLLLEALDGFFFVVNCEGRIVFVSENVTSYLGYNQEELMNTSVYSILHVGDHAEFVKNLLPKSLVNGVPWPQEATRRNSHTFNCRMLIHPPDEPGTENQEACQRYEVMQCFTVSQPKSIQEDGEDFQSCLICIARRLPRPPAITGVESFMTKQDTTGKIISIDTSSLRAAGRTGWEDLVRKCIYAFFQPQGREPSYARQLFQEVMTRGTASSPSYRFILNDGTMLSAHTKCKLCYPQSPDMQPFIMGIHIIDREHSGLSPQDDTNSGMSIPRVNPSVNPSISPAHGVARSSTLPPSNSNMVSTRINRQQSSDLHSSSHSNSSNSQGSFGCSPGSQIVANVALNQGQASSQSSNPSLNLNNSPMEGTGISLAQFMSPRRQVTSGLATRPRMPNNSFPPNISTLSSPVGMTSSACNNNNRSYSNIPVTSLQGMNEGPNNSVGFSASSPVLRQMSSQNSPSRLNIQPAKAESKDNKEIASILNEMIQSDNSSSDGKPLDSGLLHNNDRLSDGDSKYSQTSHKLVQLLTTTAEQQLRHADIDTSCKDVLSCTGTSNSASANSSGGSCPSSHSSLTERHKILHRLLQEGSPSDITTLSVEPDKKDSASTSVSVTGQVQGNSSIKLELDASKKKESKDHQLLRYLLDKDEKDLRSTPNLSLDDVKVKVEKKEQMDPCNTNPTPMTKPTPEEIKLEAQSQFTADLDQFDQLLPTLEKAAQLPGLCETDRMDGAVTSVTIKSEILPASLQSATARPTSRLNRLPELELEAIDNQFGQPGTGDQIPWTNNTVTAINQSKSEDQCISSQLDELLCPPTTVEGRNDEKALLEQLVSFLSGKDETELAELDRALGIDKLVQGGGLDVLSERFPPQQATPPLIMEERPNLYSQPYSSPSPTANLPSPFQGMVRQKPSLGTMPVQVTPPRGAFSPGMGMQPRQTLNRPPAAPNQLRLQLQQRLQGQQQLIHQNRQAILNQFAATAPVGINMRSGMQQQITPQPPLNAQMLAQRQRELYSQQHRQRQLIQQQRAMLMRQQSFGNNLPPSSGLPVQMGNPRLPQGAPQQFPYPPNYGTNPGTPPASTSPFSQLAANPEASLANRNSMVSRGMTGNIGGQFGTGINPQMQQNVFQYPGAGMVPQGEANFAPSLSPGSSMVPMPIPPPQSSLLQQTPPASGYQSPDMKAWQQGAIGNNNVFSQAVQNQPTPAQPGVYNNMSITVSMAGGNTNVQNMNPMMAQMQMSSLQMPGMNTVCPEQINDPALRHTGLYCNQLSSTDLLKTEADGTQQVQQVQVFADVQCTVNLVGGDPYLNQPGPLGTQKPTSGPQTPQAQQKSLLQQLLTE

| SMILES | inhibition |
| --- | --- |
| CC(C)[C@H]1C(=O)O[C@H](C(C)C)C(=O)N(C)[C@@H](C(C)C)C(=O)O[C@H](C(C)C)C(=O)N(C)[C@@H](C(C)C)C(=O)O[C@H](C(C)C)C(=O)N1C | 59.5% (active) |
| Cc1cccc(C)c1-n1nnnc1C(CCc1ccccc1)N1CCC(n2c(=O)[nH]c3ccccc32)CC1 (stereo not drawn) | 20.7% |
| CNC(=O)c1cccn(Cc2cccc(C(F)(F)F)c2)c1=O | -26.7% |
| N#CC(C#N)=NNc1ccc(-n2ccc(C(F)(F)F)n2)cc1 | 40.7% |
| CNC(=O)c1cccn(Cc2cc(C(F)(F)F)cc(C(F)(F)F)c2)c1=O | 10.9% |
| C=C1C(=O)[C@@]23C[C@H]4[C@@H]5[C@@]6(C)CCC[C@@]57[C@@H]2[C@@H](O)[C@@H]1C[C@H]3[C@H]7N4C6 | 26.6% |
| COc1cccc(C(c2nnnn2-c2ccc3c(c2)OCCO3)N2CCC(n3c(=O)[nH]c4ccccc43)CC2)c1OC (stereo not drawn) | -22.4% |
| C[C@H]1CCC[C@@H](O)CCC/C=C/c2cc(O)cc(O)c2C(=O)O1 | 29.2% |
| O=c1[nH]c2ccccc2n1C1CCN(C(c2cc3ccccc3o2)c2nnnn2Cc2ccccc2)CC1 (stereo not drawn) | -16% |
| CSCCC(c1nnnn1Cc1ccccc1)N1CCC(n2c(=O)[nH]c3ccccc32)CC1 (stereo not drawn) | 36.4% |
| CCCc1nc2ccc(Br)cc2c(=O)n1-c1ccc([N+](=O)[O-])c(C(F)(F)F)c1 | 13.3% |
| O=C(CSC1c2ccccc2-c2ccccc21)N/N=C/c1ccccc1O | 13.8% |
| O=c1[nH]c2ccccc2n1C1CCN(C(CCc2ccccc2)c2nnnn2C2CCCC2)CC1 (stereo not drawn) | -2.66% |
| Cc1ccc(C[n+]2c(-c3ccc(C)cc3)cc(-c3ccc(C)cc3)cc2-c2ccc(C)cc2)cc1 | 44.1% |
| CSCCC(c1nnnn1-c1ccc2c(c1)OCCO2)N1CCC(n2c(=O)[nH]c3ccccc32)CC1 (stereo not drawn) | -22.6% |
| C/C(=N\Nc1ccccc1)c1c(O)[nH]c(=O)[nH]c1=O | -2.36% |
| Cc1[nH]nc2ccc(-c3cncc(OC[C@@H](N)Cc4c[nH]c5ccccc45)c3)cc12 | 93.5% (active) |
| COc1cc2c(cc1O)C[C@H]1NCCc3cc4c(c-2c31)OCO4 | 22.1% |
